Experimental data taken from PubChem BioAssay (NCI).
Compounds without any hit were thinned out: in the full panel of roughly 79,000, 15% have a hit. The source made the active and inactive calls. Cut-off read from the data, not from the text of the source: active = growth inhibition above about 70%; inactive = the rest.

Test: NCI Yeast Anticancer Drug Screen. Data for the rad18 strain (AID 177)
Details: S. cerevisiae rad18 mutant growth inhibition, stronger effect = higher value
Method: Growth inhibition of yeast strains with defined genetic alterations is measured as a screen for potential anti-cancer activity. Selected strains with alterations in DNA damage repair or cell cycle control were exposed to compounds and growth inhibition was measured relative to vehicle treated controls. The strain used in this assay is rad18

Measured: growth inhibition

CO[C@@]12[C@H](COC(N)=O)C3=C(C(=O)C(C)=C(N)C3=O)N1C[C@@H]1N[C@@H]12
inactive: at 1.2 µM 20% | at 3.7 µM 60%
active: at 11.0 µM 84% | at 33.0 µM 93% | at 100.0 µM 94%

Nc1cc(F)cc2c1-c1ccc(F)cc1C2
inactive: at 1.2 µM -1% | at 3.7 µM 4% | at 11.0 µM 7% | at 33.0 µM 49%
active: at 100.0 µM 94%

Cc1cc(Cl)ccc1NC(=O)/C(Cl)=C1/Sc2ccccc2NC1=O
inactive: at 1.2 µM 0% | at 3.7 µM 3% | at 11.0 µM 4% | at 33.0 µM 6% | at 100.0 µM 45%

Cc1cccc(/C=N/NC(=S)N(C)CCc2ccccn2)n1
active: at 1.2 µM 92% | at 3.7 µM 96% | at 11.0 µM 98% | at 33.0 µM 98% | at 100.0 µM 98%

CC(=O)C1(O)Cc2c(O)c3c(c(O)c2C(OC2CC(N)C(O)C(C)O2)C1)C(=O)c1ccccc1C3=O (stereo not given)
inactive: at 1.2 µM 1% | at 3.7 µM 60%
active: at 11.0 µM 94% | at 33.0 µM 96% | at 100.0 µM 98%

O=c1[nH]c2ccccc2c2nc3ccccc3n12
inactive: at 1.2 µM -29% | at 3.7 µM -22% | at 11.0 µM -20% | at 33.0 µM 27% | at 100.0 µM 9%

Cc1cccc(/C=N\NC(=S)N2CCCCC2)n1
active: at 3.7 µM 92% | at 11.0 µM 97% | at 33.0 µM 98% | at 100.0 µM 98%
inactive: at 1.2 µM -7%

Nc1ccc(S(=O)(=O)Nc2ccc(Nc3c4ccccc4nc4ccccc34)cc2)cc1
inactive: at 1.2 µM 17% | at 3.7 µM 11% | at 11.0 µM 6% | at 33.0 µM 6% | at 100.0 µM 58%
